The list is not random: actives were taken first. Their share in the collection is about 0.53%.
Vif-A3F inh = blocks the Vif interaction with APOBEC3F; HeLa A3F-eYFP + Vif (tagged APOBEC3F with the HIV-1 protein that degrades it), YFP fluorescence increase; Potency, µM (series often up to 46.1 µM), inactives show top-dose activity, negative = active; 390,000 tested, 0.2% active; AID 602313; further: potency means the concentration at half of the fitted maximal effect; % of control where 0% means no effect; nearly all actives have a fitted effect of over 65% in size
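Fluorescence increase (Ex 488/Em 500-530) after overnight compound treatment at 37 deg C flags inhibition of Vif-driven A3F-eYFP loss in stable HeLa A3F-eYFP/Vif cells seeded overnight beforehand.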
PKM2 act = increases activity of human pyruvate kinase M2; P14618; purified PKM2, Kinase-Glo ATP luminescence, activation; response scale: 0% is enzyme alone, no compound; Potency, µM (doses to about 57.5 µM), without a hit: at the highest dose activation, usual class: activators; 260,000 tested, 0.34% active; AID 1631; further: potency means the concentration at half of the fitted maximal effect; on the % scale 0 is the no-effect control and ±100 the full control effect; nearly all actives have a fitted effect of over 55% in size
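Kinase-Glo luminescence reports ATP generated from ADP (0.1 mM) and PEP (0.5 mM) by purified hPK-M2 after 1 h at room temperature, pH 7.2 imidazole buffer; intermediate enzyme activity allows detecting inhibitors and activators.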
IL-2 act = activators of IL-2; IL-2 activation reporter assay, cell-based qHTS; stimulated with anti-CD3/CD4/CD28 beads; in transgenic mouse T cells; AID 652025; activation, % (series mostly up to about 46 µM); 360,000 tested, 0.065% active; in the data active means activation above about 50%; inconclusive means mostly about 30% to 49%; further: 0% is about no effect
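Quantitative HTS in unstimulated transgenic mouse T cells, with memory T cells as non-tolerant control and PMA/ionomycin as tolerance-bypass control. Compound pretreatment lasted 60 minutes before 18 h bead stimulation; EGFP/DsRed fluorescence read.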
Vif-A3G inh = blocks the Vif interaction with human APOBEC3G | Q9HC16 | HeLa A3G-eYFP + Vif (tagged APOBEC3G with the HIV-1 protein that degrades it), YFP fluorescence, overnight | Potency, µM (top dose mostly 46.1 µM), without a hit: at the highest dose activity, negative = active, hits mostly inhibitors | 410,000 tested, 0.076% active; further: potency means the concentration at half of the fitted maximal effect; on the % scale 0 is the no-effect control and ±100 the full control effect; nearly all actives have a fitted effect of over 60% in size
Target sequence (Q9HC16 whole entry, looked up): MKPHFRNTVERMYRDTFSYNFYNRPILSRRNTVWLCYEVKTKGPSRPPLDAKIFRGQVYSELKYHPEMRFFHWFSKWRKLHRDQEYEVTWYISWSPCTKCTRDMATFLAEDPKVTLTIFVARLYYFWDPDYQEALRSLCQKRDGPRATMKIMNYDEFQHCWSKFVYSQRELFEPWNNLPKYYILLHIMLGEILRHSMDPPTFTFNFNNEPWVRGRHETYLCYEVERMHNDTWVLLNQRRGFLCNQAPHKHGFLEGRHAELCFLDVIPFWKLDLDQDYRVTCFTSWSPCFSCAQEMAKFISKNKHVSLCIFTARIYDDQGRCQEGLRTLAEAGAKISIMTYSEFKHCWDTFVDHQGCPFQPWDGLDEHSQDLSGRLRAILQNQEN
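Read-out is eYFP fluorescence (Ex 488/Em 500-530) from Vif-expressing HeLa A3G-eYFP cells; more signal means A3G escaped Vif-mediated degradation. Cells plated overnight, compound pinned in, incubated overnight at 37 deg C.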
Active calls of the source: *; ? = inconclusive; . = no result given. Unless noted, the call rests on the fitted dose curve; in most records, active means well fitted curve in the direction sought with a large enough effect; inconclusive means small, poorly fitted or top-dose-only effect, or another doubt; inactive means no such curve, though single readings can be large; an effect the other way counts as inactive or inconclusive.

SMILES | Vif-A3F inh | PKM2 act | IL-2 act | Vif-A3G inh
CCOC(=O)/C(=C\c1ccc([N+](=O)[O-])o1)NC(=O)c1ccccc1 | -16% | -11% | 4 | ?
Cc1ccc(/C=c2/sc3n(c2=O)CCCN=3)o1 | 0% | 12% | 2 | -2%
CCN(CC)c1ccc2cc(C(N)=O)c(=N)oc2c1 | 11µM* | 9% | 6 | ?
CN1C2CCC1/C(=C/c1cccn1C)C(=O)/C2=C\c1cccn1C | 22µM* | 8% | -1 | ?
C(=C\c1ccnc2ccccc12)/c1ccc2ccccc2n1 | . | . | . | -28%
CC(C)n1c(NCc2ccccc2O)nc2ccccc21 | ? | 5% | -1 | 0%
Oc1ccc(C=NNC(=S)Nc2ccc(F)cc2)c(O)c1 | 25µM* | . | 2 | ?
CCCOc1ccc(C(=O)Nc2cccc(NC(=O)c3ccc(Cl)cc3Cl)c2)cc1 | ? | . | . | 13µM*
O=C1c2ccccc2-c2c1cccc2C(=O)N1CCN(C(=O)c2ccco2)CC1 | 0% | 16µM* | -1 | -2%
CCOC(=O)Nc1sc(C)nc1-c1ccccc1 | 0% | 2% | 0 | 1%
Cc1ccc(CNc2ccc3c(c2)OCO3)cc1 | 25µM* | 19% | 1 | 22µM*
COCc1ccc(O)c2ncccc12 | 3% | -2% | 1 | 10µM*
O=S(=O)(c1ccc2c(c1)OCCO2)N1CCN(S(=O)(=O)c2c(F)cc(F)cc2F)CC1 | -4% | . | -1 | 0%
Cc1cc(C)c2nc(SCC(=O)Nc3cc(C)on3)c(C#N)cc2c1 | ? | 1.1µM* | 0 | -2%
Cc1ccc(-c2nc(C=Nc3ccc(O)cc3)c(O)o2)cc1 | 25µM* | -8% | 77* | ?
O=C(/C=C1\C(=O)Nc2ccccc21)/C=C1\C(=O)Nc2ccccc21 | -14% | 1.4µM* | -2 | -11%
CCOC(=O)N1CCN(c2cc(NCCC(=O)O)c3c4c(onc24)-c2ccccc2C3=O)CC1 | 7.1µM* | -44% | 8 | ?
C[C@@H](NCCCc1cccc(C(F)(F)F)c1)c1cccc2ccccc12 | . | . | . | -4%
CCOC(=O)c1cnc2c(ccc3ccccc32)c1Nc1ccccc1O | ? | . | . | -5%
O=C(c1ccncc1)N1N=C(c2ccc(Br)cc2)CC1c1ccccc1O (stereo unspecified) | -11% | 7.9µM* | 0 | -8%
O=C(NCc1ccccc1)c1nn(-c2ccccc2)nc1CO | 1% | . | . | 5%
CS(=O)(=O)N1CCN(C(=O)c2ccc3c(c2)OCCO3)CC1 | 1% | 9% | 0 | 1%
Cc1cc(Br)ccc1SCC(=O)OC/C(O)=C(\C#N)c1nc2ccccc2[nH]1 | 25µM* | 2% | -1 | -6%
CC1(c2nc3ccccc3[nH]2)CCCC2=Nc3ccccc3CN21 (stereo unspecified) | . | . | 1 | .
Cc1ccc(Cl)cc1N1CCN(C(=O)Cn2ncc3c([nH]c4ccccc43)c2=O)CC1 | 2% | . | . | -1%
SMILES | Vif-A3F inh | PKM2 act | IL-2 act | Vif-A3G inh
Cc1cc(C)c2nc(SCC(=O)Nc3cc(C)on3)c(C)cc2c1 | -7% | . | 0 | -3%
CN1CCN(c2nc3ccccc3nc2NS(=O)(=O)c2ccc(Br)cc2)CC1 | 10µM* | . | 0 | -10%
Oc1sc(C=Nc2ccc(F)cc2)c2ccccc12 | 2.8µM* | 6% | 3 | ?
O=S(=O)(c1ccc2c(c1)OCCO2)N1C[C@@H]2C[C@H]1CN2S(=O)(=O)c1c(F)cccc1F | -2% | . | 0 | -5%
CC1Sc2ccc(C(=O)NCc3ccccn3)cc2NC1=O (stereo unspecified) | 13µM* | . | 0 | 2%
Cc1ccc(/C=C2/NC(=O)N(Cc3ccc(Br)cc3)C2=O)o1 | -15% | 1.6µM* | 0 | -21%
COc1cccc(C2=CC(c3ccc(N(C)C)cc3)n3nnnc3N2)c1 (stereo unspecified) | 32µM* | 0% | 8 | ?
COc1cc2c(cc1OC)CN(S(=O)(=O)c1ccc3c(c1)OCCO3)CC2 | 10% | 8.9µM* | 3 | 3%
CCn1cc(S(=O)(=O)c2ccc(C)cc2)[nH]c1=O | -17% | 15% | -5 | -6%
Cc1ccc(C(=O)N/N=C/c2ccc([N+](=O)[O-])s2)cc1 | -4% | -1% | 0 | ?
Cc1cc(=O)[nH]c(SCc2cn3ccccc3n2)n1 | -1% | 14µM* | 1 | 0%
NC(=S)N/N=C/c1ccc(-c2ccccc2)o1 | ? | -5% | -1 | -21%
Cc1cc(NS(=O)(=O)c2ccccc2)cc(Cl)c1O | -18% | 16µM* | 0 | -4%
Cc1ccc(CNC(=O)CCc2c(C)nc3c(-c4ccc(F)cc4)c(C)nn3c2C)cc1 | -2% | . | . | 6%
Cn1c(=O)c2cc(S(=O)(=O)Nc3cccc(F)c3)ccc2n(C)c1=O | ? | 5µM* | 1 | -3%
O=c1oc2cc(O)ccc2cc1-c1nc2c(s1)CCc1ccccc1-2 | -48% | -7% | 50* | 5%
Cc1c2cnn(CC(=O)N3CCCCC3)c(=O)c2c(C)n1Cc1ccc(Cl)cc1 | -8% | . | . | -1%
CCn1cc(C(=O)N2CCN(c3cc(Cl)ccc3C)CC2)c(=O)c2cc(S(=O)(=O)N3CCCCC3)ccc21 | 3% | . | . | -2%
COc1cc(/C=C(\C#N)c2nc3ccccc3[nH]2)ccc1OCc1ccccc1F | 22µM* | . | . | ?
COC(=O)C1C2CC3c4[nH]c5cc(OC)ccc5c4CCN3CC2CC(OC2CCCCO2)C1OC (stereo unspecified) | 11µM* | . | 7 | -9%
COC1C(CO)OC(n2c3c(Cl)cccc3c3c4c(c5c6cccc(Cl)c6[nH]c5c32)C(=O)NC4=O)C(O)C1O (stereo unspecified) | ? | . | 62* | ?
O=C(CSc1nc2ccccc2n1Cc1cccc(F)c1)NCc1ccccc1 | -10% | . | . | -4%
CNC(=S)N/N=C/c1c(C)c(C(=O)c2ccc(F)cc2)n2ccccc12 | -6% | . | 83* | -9%
c1cc(CNc2ccc3c(c2)OCO3)ccn1 | -7% | -3% | 0 | 1%
COc1ccc2nc(SCC(=O)Nc3cc(C)on3)c(C#N)cc2c1 | ? | . | 0 | 1%
SMILES | Vif-A3F inh | PKM2 act | IL-2 act | Vif-A3G inh
Cc1ncc(C(O)c2ccc(N(C)C)cc2)n1Cc1ccccc1 (stereo unspecified) | -6% | . | -1 | 0%
COCCCNC(=O)c1c(NC(=O)Cc2coc3cc(C)cc(C)c23)sc2c1CCCC2 | -12% | . | . | -4%
Cc1ccc(N=C2NC(=O)/C(=C\c3ccco3)S2)cc1 | 0% | 13% | 0 | -6%
COCCNS(=O)(=O)c1ccc2c(c1)C(=NO)c1cc(S(=O)(=O)NCCOC)ccc1-2 | 3% | 10µM* | -4 | 1%
O=S(=O)(c1ccccc1)c1ccc(NCc2ccco2)cc1 | 0% | 32µM* | 1 | 0%
O=C(N/N=C/c1c(O)n(-c2ccc(Cl)cn2)c(=O)c2ccccc12)C1CC1 | -19% | 3% | 1 | -1%
